Measured values published in the supplement of paper PMC10849652.
About 7,900 targets were measured; listed, in parts, are those with a hit and a random draw of the rest. About 0.6% of all pairs of compound and target were hits. Values without a mark were called inactive.

Columns and labels:
Assay in all cases: log2 fold change, soluble protein after heating vs DMSO (PISA); higher = thermal stabilisation; K562 cells, 10 uM, 30 min; active = over 0.2 and 3.5 SD of the protein, either way, in both replicates (recomputed)
[1] = compound: CS(=O)(=O)c1ccc(-c2cnc(N)c(C(=O)Nc3ccccc3)n2)cc1
How it was run: (§1)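 Values are thermal stability changes relative to control samples and are taken from duplicates. They are stated as log2 fold changes. Before quantification by TMTpro 16plex LC-MS/MS with equalised channel sums, K562 cells at 2×10^6 cells/mL were treated with 10 μM compound for 30 min, heated in aliquots for 3 min across 48°C-58°C, pooled, extracted in PBS with 0.5% NP-40 at 4°C, and centrifuged at 21,000xg for 90 min to give the soluble supernatant.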

crizotinib = compound: C[C@@H](Oc1cc(-c2cnn(C3CCNCC3)c2)cnc1N)c1c(Cl)ccc(F)c1Cl [crizotinib]
How it was run: as §1

[2] = compound: C[C@@H]1COCCN1C2=NC(=NC(=C2)C3(CC3)S(=O)(=O)C)C4=C5C=CNC5=CC=C4
How it was run: as §1

[3] = compound: C[C@H](C1=CC=C(C=C1)C(=O)NC2=C3C=CNC3=NC=C2)N
How it was run: as §1

duvelisib = compound: C[C@H](Nc1ncnc2nc[nH]c12)c1cc2cccc(Cl)c2c(=O)n1-c1ccccc1 [duvelisib]
How it was run: as §1

gandotinib = compound: Cc1cc(Nc2cc(CN3CCOCC3)c3nc(C)c(Cc4ccc(Cl)cc4F)n3n2)n[nH]1 [gandotinib]
How it was run: as §1

tozasertib = compound: Cc1cc(Nc2cc(N3CCN(C)CC3)nc(Sc3ccc(NC(=O)C4CC4)cc3)n2)n[nH]1 [tozasertib]
How it was run: as §1

[4] = compound: Cc1cc(SCc2sc(-c3ccc(C(F)(F)F)cc3)nc2C)ccc1OCC(=O)O
How it was run: as §1

doramapimod = compound: Cc1ccc(-n2nc(C(C)(C)C)cc2NC(=O)Nc2ccc(OCCN3CCOCC3)c3ccccc23)cc1 [doramapimod]
How it was run: as §1

ispinesib = compound: Cc1ccc(C(=O)N(CCCN)[C@@H](c2nc3cc(Cl)ccc3c(=O)n2Cc2ccccc2)C(C)C)cc1 [ispinesib]
How it was run: as §1

bafetinib = compound: Cc1ccc(NC(=O)c2ccc(CN3CC[C@H](N(C)C)C3)c(C(F)(F)F)c2)cc1Nc1nccc(-c2cncnc2)n1 [bafetinib]
How it was run: as §1

[5] = compound: Cc1cccc(CC(=O)N2CCc3c2ccc(-c2cn(C)c4ncnc(N)c24)c3F)n1
How it was run: as §1

nilotinib = compound: Cc1cn(-c2cc(NC(=O)c3ccc(C)c(Nc4nccc(-c5cccnc5)n4)c3)cc(C(F)(F)F)c2)cn1 [nilotinib]
How it was run: as §1

[6] = compound: Cc1nc(Nc2n[nH]c3c2CN(C(=O)N[C@H](CN(C)C)c2ccccc2)C3(C)C)c2sccc2n1
How it was run: as §1

dasatinib = compound: Cc1nc(Nc2ncc(C(=O)Nc3c(C)cccc3Cl)s2)cc(N2CCN(CCO)CC2)n1 [dasatinib]
How it was run: as §1

[7] = compound: Cc1ncc(-c2ccnc(Nc3ccc(S(C)(=O)=O)cc3)n2)n1C(C)C
How it was run: as §1

[8] = compound: Cn1cc(-c2ccc3c(c2)CCN3C(=O)Cc2cccc(C(F)(F)F)c2)c2c(N)ncnc21
How it was run: as §1

[9] = compound: Cn1cc(-c2ccc3nnc(C(F)(F)c4ccc5ncccc5c4)n3n2)cn1
How it was run: as §1

tipifarnib = compound: Cn1cncc1[C@@](N)(c1ccc(Cl)cc1)c1ccc2c(c1)c(-c1cccc(Cl)c1)cc(=O)n2C [tipifarnib]
How it was run: as §1

mubritinib = compound: FC(F)(F)c1ccc(/C=C/c2nc(COc3ccc(CCCCn4ccnn4)cc3)co2)cc1 [mubritinib]
How it was run: as §1

Sequence of UniProt Q96QD8 (Q96QD8 whole entry, looked up): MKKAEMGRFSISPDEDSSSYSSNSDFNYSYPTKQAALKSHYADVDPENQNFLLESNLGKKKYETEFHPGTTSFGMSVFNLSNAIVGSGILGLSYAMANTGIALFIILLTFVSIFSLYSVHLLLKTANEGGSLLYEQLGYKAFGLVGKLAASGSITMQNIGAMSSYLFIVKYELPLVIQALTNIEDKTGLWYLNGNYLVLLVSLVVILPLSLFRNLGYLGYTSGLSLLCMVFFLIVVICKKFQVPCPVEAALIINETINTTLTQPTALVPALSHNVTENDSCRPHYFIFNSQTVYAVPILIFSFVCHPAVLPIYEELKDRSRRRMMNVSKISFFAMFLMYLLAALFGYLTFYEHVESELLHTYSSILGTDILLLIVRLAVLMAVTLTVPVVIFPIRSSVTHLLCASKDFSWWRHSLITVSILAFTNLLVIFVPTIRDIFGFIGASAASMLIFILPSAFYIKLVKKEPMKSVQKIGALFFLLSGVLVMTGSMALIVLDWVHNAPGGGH
Sequence of UniProt Q9BZD2 (Q9BZD2 whole entry, looked up): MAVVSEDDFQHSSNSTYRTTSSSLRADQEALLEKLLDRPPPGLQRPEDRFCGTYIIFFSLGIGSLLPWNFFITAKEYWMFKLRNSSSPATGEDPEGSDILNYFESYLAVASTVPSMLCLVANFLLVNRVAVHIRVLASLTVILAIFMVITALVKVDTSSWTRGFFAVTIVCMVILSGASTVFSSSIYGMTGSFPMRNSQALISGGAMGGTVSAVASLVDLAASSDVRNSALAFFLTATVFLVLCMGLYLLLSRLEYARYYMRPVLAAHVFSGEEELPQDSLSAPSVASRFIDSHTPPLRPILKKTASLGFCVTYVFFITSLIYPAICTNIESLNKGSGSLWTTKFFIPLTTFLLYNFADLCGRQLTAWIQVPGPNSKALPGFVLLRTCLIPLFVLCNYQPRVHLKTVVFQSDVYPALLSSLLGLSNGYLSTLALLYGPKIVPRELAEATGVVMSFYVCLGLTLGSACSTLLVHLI
Sequence of UniProt Q8WUH2 (Q8WUH2 whole entry, looked up): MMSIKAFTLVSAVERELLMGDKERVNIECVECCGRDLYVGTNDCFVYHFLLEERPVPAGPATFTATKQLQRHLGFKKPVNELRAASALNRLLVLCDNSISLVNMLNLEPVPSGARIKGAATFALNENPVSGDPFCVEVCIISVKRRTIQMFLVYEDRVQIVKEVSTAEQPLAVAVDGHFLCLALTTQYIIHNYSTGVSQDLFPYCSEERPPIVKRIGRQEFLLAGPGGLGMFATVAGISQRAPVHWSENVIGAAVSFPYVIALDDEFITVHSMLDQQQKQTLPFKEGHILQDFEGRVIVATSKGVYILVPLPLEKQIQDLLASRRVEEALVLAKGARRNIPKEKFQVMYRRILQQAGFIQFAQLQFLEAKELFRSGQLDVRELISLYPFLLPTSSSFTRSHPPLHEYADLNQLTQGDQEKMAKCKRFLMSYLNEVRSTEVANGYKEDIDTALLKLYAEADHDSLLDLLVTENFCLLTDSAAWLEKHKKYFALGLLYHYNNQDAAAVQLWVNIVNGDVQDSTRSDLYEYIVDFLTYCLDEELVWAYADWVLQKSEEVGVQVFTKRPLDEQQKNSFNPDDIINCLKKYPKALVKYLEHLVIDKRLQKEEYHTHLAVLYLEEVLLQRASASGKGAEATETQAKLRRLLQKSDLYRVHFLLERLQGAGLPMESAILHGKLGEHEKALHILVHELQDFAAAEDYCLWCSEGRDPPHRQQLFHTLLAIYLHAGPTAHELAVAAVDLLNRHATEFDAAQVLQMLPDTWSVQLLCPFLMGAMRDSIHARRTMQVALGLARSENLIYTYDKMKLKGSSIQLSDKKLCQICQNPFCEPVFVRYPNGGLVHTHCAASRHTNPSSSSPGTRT
Sequence of UniProt Q13242 (Q13242 whole entry, looked up): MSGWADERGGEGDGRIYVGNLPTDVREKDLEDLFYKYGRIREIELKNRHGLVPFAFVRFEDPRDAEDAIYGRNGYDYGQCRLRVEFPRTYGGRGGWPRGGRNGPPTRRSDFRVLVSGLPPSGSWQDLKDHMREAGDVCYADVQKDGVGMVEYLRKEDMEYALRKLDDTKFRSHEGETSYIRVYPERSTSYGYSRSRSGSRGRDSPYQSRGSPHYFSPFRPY
Sequence of UniProt Q15527 (Q15527 whole entry, looked up): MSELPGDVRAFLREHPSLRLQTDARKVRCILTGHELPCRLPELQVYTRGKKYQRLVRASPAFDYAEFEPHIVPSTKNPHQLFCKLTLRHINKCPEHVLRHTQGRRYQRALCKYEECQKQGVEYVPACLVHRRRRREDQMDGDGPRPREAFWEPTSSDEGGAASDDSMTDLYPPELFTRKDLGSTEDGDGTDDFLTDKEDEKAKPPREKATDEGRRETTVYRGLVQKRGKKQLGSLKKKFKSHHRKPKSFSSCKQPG
Sequence of UniProt P51571 (P51571 whole entry, looked up): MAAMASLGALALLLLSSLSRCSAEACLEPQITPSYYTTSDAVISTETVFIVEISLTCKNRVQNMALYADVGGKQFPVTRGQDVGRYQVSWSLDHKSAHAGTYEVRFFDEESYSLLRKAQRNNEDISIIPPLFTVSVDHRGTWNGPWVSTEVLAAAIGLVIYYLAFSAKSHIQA
Sequence of UniProt Q8TC07 (Q8TC07 whole entry, looked up): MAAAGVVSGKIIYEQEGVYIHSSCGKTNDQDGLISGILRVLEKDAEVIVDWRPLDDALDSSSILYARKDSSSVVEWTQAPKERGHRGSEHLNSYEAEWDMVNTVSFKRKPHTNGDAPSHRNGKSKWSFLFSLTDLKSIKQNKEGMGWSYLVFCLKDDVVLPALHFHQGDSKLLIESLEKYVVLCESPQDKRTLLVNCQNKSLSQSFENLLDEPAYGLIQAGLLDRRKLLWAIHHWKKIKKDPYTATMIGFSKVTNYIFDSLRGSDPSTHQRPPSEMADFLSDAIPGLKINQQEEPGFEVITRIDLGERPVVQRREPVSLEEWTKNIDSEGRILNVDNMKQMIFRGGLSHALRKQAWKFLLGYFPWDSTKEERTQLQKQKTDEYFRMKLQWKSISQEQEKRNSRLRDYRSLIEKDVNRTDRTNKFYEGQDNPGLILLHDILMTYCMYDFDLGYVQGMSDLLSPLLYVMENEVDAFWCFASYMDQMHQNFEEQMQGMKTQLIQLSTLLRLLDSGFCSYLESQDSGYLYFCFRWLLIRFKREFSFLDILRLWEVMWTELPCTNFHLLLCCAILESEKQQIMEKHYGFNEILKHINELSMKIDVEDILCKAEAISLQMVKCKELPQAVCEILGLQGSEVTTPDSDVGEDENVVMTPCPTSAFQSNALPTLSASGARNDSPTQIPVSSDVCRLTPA
Sequence of UniProt P42226 (P42226 whole entry, looked up): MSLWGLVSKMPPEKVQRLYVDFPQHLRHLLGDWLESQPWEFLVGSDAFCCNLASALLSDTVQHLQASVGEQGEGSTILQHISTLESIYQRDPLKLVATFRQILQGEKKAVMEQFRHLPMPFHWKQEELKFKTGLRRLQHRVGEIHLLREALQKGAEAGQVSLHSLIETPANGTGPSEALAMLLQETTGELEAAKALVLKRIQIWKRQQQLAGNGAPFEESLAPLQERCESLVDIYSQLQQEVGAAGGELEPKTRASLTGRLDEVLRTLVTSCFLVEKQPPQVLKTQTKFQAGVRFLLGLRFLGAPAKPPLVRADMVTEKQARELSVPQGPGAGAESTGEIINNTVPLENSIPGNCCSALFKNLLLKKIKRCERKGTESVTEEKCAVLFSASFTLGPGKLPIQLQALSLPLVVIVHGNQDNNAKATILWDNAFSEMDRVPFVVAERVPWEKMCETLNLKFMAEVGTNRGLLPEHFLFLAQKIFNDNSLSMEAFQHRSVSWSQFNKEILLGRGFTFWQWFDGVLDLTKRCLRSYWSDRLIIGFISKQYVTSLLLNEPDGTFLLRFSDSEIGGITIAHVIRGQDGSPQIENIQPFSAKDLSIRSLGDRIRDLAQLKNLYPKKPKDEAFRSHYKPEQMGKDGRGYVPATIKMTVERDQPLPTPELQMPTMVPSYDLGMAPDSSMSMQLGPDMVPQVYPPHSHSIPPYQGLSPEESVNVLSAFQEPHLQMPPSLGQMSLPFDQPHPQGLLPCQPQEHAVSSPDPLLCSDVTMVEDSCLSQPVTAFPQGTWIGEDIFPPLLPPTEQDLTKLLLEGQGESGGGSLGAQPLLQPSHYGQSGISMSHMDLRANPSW
Sequence of UniProt Q9BVV7 (Q9BVV7 whole entry, looked up): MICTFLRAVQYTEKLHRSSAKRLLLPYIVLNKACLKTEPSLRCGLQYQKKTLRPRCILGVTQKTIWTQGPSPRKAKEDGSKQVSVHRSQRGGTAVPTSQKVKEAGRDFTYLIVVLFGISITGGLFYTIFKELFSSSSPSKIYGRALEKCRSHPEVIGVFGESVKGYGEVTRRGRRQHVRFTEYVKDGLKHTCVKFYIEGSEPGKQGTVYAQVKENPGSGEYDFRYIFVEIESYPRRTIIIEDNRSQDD

| Target | log2 fold change [1] | log2 fold change (crizotinib) | log2 fold change [2] | log2 fold change [3] | log2 fold change (duvelisib) | log2 fold change (gandotinib) | log2 fold change (tozasertib) | log2 fold change [4] | log2 fold change (doramapimod) | log2 fold change (ispinesib) | log2 fold change (bafetinib) | log2 fold change [5] | log2 fold change (nilotinib) | log2 fold change [6] | log2 fold change (dasatinib) | log2 fold change [7] | log2 fold change [8] | log2 fold change [9] | log2 fold change (tipifarnib) | log2 fold change (mubritinib) |
| --- | --- | --- | --- | --- | --- | --- | --- | --- | --- | --- | --- | --- | --- | --- | --- | --- | --- | --- | --- | --- |
| TGFBRAP1 (UniProt Q8WUH2) | -0.081 | -0.367 | 0.051 | 0.067 | -0.088 | -0.142 | 0.051 | 0.087 | 0 | -0.221 | -0.05 | 0.482 (active) | -0.122 | -0.125 | -0.153 | 0.091 | -0.151 | -0.16 | 0.032 | 0.053 |
| SURF2 (UniProt Q15527) | -0.009 | 0.084 | -0.02 | -0.118 | 0.018 | 0 | -0.01 | 0.04 | -0.068 | 0.038 | -0.103 | 0.039 | 0.054 | -0.048 | -0.02 | 0.082 | -0.012 | 0.053 | 0.034 | -0.013 |
| TIMM21 (UniProt Q9BVV7) | 0.02 | -0.01 | 0.042 | -0.029 | 0.009 | 0.04 | 0.017 | 0.033 | 0.02 | -0.229 | -0.149 | 0.058 | -0.011 | -0.014 | 0.011 | -0.003 | 0.025 | 0.074 | 0.055 | -0.011 |
| SLC29A3 (UniProt Q9BZD2) | 0.014 | -0.559 (active) | -0.098 | 0.078 | 0.069 | – | 0.097 | 0.055 | 0.015 | -1.02 (active) | -0.111 | – | -0.055 | 0.127 | -0.059 | 0.012 | 0.167 | 0.102 | 0.035 | 0.005 |
| TBC1D15 isoform 3 (UniProt Q8TC07) | -0.012 | -0.275 | -0.032 | 0.036 | -0.031 | -0.191 | 0.061 | 0.064 | 0.017 | -0.154 | -0.026 | 0.059 | -0.116 | -0.098 | -0.133 | -0.004 | -0.052 | 0.011 | -0.134 | 0.054 |
| SRSF9 (UniProt Q13242) | -0.11 | 0.058 | -0.539 | 0.389 | -0.142 | 0.4 | – | -0.048 | 0.26 | -0.255 | 0.166 | -0.02 | 0.014 | 0.05 | 0.422 | 0.001 | -0.377 | -0.129 | 0.298 | -0.189 |
| SLC38A2 (UniProt Q96QD8) | 0.031 | 0.028 | 0.075 | -0.075 | 0.068 | – | -0.009 | 0 | -0.03 | -0.049 | -0.112 | – | -0.037 | 0.039 | 0.047 | 0.029 | -0.055 | 0.029 | -0.073 | 0.017 |
| STAT6 (UniProt P42226) | -0.083 | -0.037 | 0.028 | -0.011 | -0.132 | -0.269 | 0.171 | -0.123 | 0.043 | -0.033 | 0.027 | 0.502 (active) | -0.082 | -0.181 | -0.115 | 0.155 | -0.099 | -0.042 | -0.164 | 0.179 |
| SSR4 (UniProt P51571) | -0.004 | 0.001 | 0.081 | -0.054 | 0.06 | -0.055 | 0.029 | 0.033 | -0.019 | -0.045 | -0.011 | -0.057 | -0.001 | 0.021 | -0.028 | -0.005 | 0.067 | 0.026 | -0.063 | 0.003 |
